Test results reported in PubChem BioAssay (EPA / NIEHS).
Records with an inconclusive call do not appear. The source made the active and inactive calls. How the source made its calls, unless noted: active means hit-call score of the fitted dose curve at least 0.9, where 1 is the maximum; inconclusive means response in the unintended direction; inactive means score below 0.9.

Key:
[1] = Tanguay_ZF_120hpf_OTIC_legacy: (Legacy) Oregon State University Tanguay Lab 120 Hour Post-fertilization zebrafish Assay for Otic Vesicle Malformation (AID 2283639)
Method in brief: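 Embryos from 5D wild-type adults exposed in plates; DMSO 0.64% v/v final. Sealed, light-protected, 28C, static to 120 hpf. Otic vesicle malformation recorded as binary endpoint; gain-of-signal fitted vs DMSO.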

[2] = Tanguay_ZF_120hpf_PE_legacy: (Legacy) Oregon State University Tanguay Lab 120 Hour Post-fertilization zebrafish Assay for Pericardial Edema (AID 2283640);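 on AC50: potency for increased incidence of pericardial edema versus DMSO baseline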
Method in brief: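 Read-out is the presence or absence of pericardial edema at 120 hpf under brightfield, with gain of signal fitted against DMSO controls. Larvae (5D wild-type) were statically exposed at 28C with 0.64% final DMSO.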

[3] = Tanguay_ZF_120hpf_BRAI_legacy: (Legacy) Oregon State University Tanguay Lab 120 Hour Post-fertilization zebrafish Assay for Brain Malformation (AID 2283641)
Method in brief: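 Brain malformation in Tropical 5D zebrafish was recorded as a binary endpoint after static compound exposure from early development to 120 hpf at 28C. Activity was analysed against DMSO as negative control.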

[4] = Tanguay_ZF_120hpf_SOMI_legacy: (Legacy) Oregon State University Tanguay Lab 120 Hour Post-fertilization zebrafish Assay for Somite Malformation (AID 2283647)
Method in brief: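 5D WT zebrafish; chorion removed 4 hpf; 1 embryo/well from 6 hpf; static exposure to 120 hpf, 28C, 0.64% DMSO final. Endpoint: somite malformation, binary, brightfield. Mortality excluded.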

[5] = Tanguay_ZF_120hpf_PFIN_legacy: (Legacy) Oregon State University Tanguay Lab 120 Hour Post-fertilization zebrafish Assay for Pectoral Fin Malformation (AID 2283648);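 further: each larva judged yes or no for fin defect by brightfield with dead larvae skipped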
Method in brief: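 5D WT zebrafish; pronase dechorionation 4 hpf; 1 embryo/well at 6 hpf; static exposure to 120 hpf, 28C, sealed, foil-covered; final DMSO 0.64% v/v; 5 uM trimethyltin chloride positive control; fin defect scored yes/no.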

[6] = Tanguay_ZF_120hpf_CFIN_legacy: (Legacy) Oregon State University Tanguay Lab 120 Hour Post-fertilization zebrafish Assay for Caudal Fin Malformation (AID 2283649)
Method in brief: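 Embryos were collected from Tropical 5D wild-type adults and dechorionated at 4 hpf. At 6 hpf each was exposed, one per well, at 0.64% DMSO and 28C. At 120 hpf fin morphology was scored; dead embryos were excluded.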

[7] = Tanguay_ZF_120hpf_PIG_legacy: (Legacy) Oregon State University Tanguay Lab 120 Hour Post-fertilization zebrafish Assay for Pigmentation Malformation (AID 2283650)
Method in brief: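 Pronase dechorionation at 4 hpf; embryos plated at 6 hpf, one per well; static exposure, sealed and foil-covered, 28C, to 120 hpf; pigmentation read by brightfield, binary; DMSO 0.64% baseline, 5uM trimethyltin chloride positive control.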

[8] = Tanguay_ZF_120hpf_CIRC_legacy: (Legacy) Oregon State University Tanguay Lab 120 Hour Post-fertilization zebrafish Assay for Circulatory Malformation (AID 2283651)
Method in brief: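 Read-out: presence or absence of circulatory malformation at 120 hpf, scored by brightfield microscopy, fitted in the gain-of-signal direction against DMSO baseline. Wild-type 5D larvae were exposed from 6 hpf after enzymatic chorion removal.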

[9] = read-out: solute carrier (SLC22A6), SLC22A6 (gene 9356); test: LTEA_HepaRG_SLC22A6: Life Technologies and Expression Analysis (LTEA) Assay for solute carrier (SLC22A6) using HepaRG (AID 2283653; active means hit-call score of the fitted dose curve at least 0.9, where 1 is the maximum; inactive means score below 0.9); conditions: mRNA level, 48 h; actives raise or lower the signal
Method in brief: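 This endpoint tracks SLC22A6 mRNA induction or suppression in human HepaRG cultures after 48 h dosing, concentrations reaching 100 uM. Values derive from bidirectional fitting against DMSO controls.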

[10] = read-out: kallikrein-3 (KLK3), KLK3 (gene 354); test: LTEA_HepaRG_KLK3: Life Technologies and Expression Analysis (LTEA) Assay for kallikrein-3 (KLK3) using HepaRG (AID 2283652; active means hit-call score of the fitted dose curve at least 0.9, where 1 is the maximum; inactive means score below 0.9); conditions: mRNA level, 48 h; actives raise or lower the signal
Method in brief: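 Differentiated human HepaRG cells in serum-free induction medium exposed 48 h in duplicate, eight-point half-log series from 100 uM in 0.5% DMSO. KLK3 mRNA by qRT-PCR, normalised to ACTB, GAPDH, POLR2A; bidirectional fit versus DMSO.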

Measured: AC50

CC1=C(/C=C/C(C)=C/C=C/C(C)=C/C(=O)O)C(C)(C)CCC1
inactive: [8]
active: [1] 0.211 µM | [2] 0.193 µM | [3] 0.237 µM | [4] 0.323 µM | [5] 0.248 µM | [6] 0.186 µM | [7] 0.252 µM

CN1CCN(c2ccccc2/C=C2\SCCN(c3ccc(Cl)c(Cl)c3)C2=O)CC1
not listed: [6] | [9] | [10]
inactive: all other assays above

CCCCCCCCC(=O)O
not listed: [9] | [10]
inactive: all other assays above

CCCOC(=O)c1ccc(O)cc1
active: [1] 40 µM | [2] 11 µM | [3] 41.4 µM | [4] 33.3 µM | [5] 45.8 µM | [6] 75.8 µM | [7] 49.1 µM | [8] 40.1 µM

CC(=O)NC1(c2cccc(F)c2)CCN(CC[C@@]2(c3ccc(Cl)c(Cl)c3)CN(c3ccccc3)C(=O)CO2)CC1
not listed: [6] | [9] | [10]
inactive: all other assays above

NC(=O)N1C(=O)C(C(=O)c2cc(Cl)cs2)c2cc(F)c(Cl)cc21 (centres undefined)
not listed: [6] | [9] | [10]
inactive: all other assays above

CCCCCCC(=O)O
not listed: [6] | [9] | [10]
inactive: all other assays above

CCCCCCCCCCCCN1CCCC1=O
active: [2] 35.8 µM
not listed: [6] | [9] | [10]
inactive: all other assays above

CN1CCC[C@H]1c1cccnc1
inactive: [1] | [2] | [3] | [4] | [5] | [7]

CCCCC(CC)COC(=O)CCCCC(=O)OCC(CC)CCCC (centres undefined)
not listed: [6] | [9] | [10]
inactive: all other assays above

CC[C@H](C)[C@@H](C(=O)O)n1sc2ccccc2c1=O
not listed: [6] | [9] | [10]
inactive: all other assays above

CCCCCCCC(=O)O
not listed: [6] | [9] | [10]
inactive: all other assays above

Cc1oc(-c2ccccc2)nc1CCOc1ccc(C[C@H](Nc2ccccc2C(=O)c2ccccc2)C(=O)O)cc1
inactive: [1] | [2] | [3] | [4] | [5] | [7]

OC1CCC(C2CCCCC2)CC1 (centres undefined)
not listed: [9] | [10]
inactive: all other assays above

Nc1cccc2c(N)cccc12
inactive: [1] | [2] | [3] | [4] | [5] | [7]

CCc1ccc(CCOc2ccc(CC3SC(=O)NC3=O)cc2)nc1 (centres undefined)
not listed: [9] | [10]
inactive: all other assays above

Oc1cc2ccccc2c2ccccc12
active: [1] 10.8 µM | [2] 31.9 µM | [3] 36.2 µM | [4] 12.4 µM | [5] 12.1 µM | [7] 12.9 µM | [8] 10.2 µM

O=[N+]([O-])c1ccc(O)cc1
not listed: [9] | [10]
inactive: all other assays above

OC1CCCCC1
inactive: [1] | [2] | [3] | [4] | [5] | [7]

COC(=O)CCCCC(=O)OC
not listed: [6] | [9] | [10]
inactive: all other assays above

CCc1nn(C2CCCCC2)c2cc(C3(C#N)CCC(C(=O)O)CC3)ccc12 (centres undefined)
inactive: [7] | [8]
active: [1] 3.66 µM | [2] 0.27 µM | [3] 2.71 µM | [4] 0.506 µM | [5] 0.563 µM

CC(=O)CC(C)(C)O
not listed: [9] | [10]
inactive: all other assays above

CCCCCCCCOC(=O)CCCCCCCCC(=O)OCCCCCCCC
inactive: [1] | [2] | [3] | [4] | [5] | [7]

COCC(C)O (centres undefined)
inactive: [1] | [2] | [3] | [4] | [5] | [7]

CC(O)CO (centres undefined)
not listed: [10]
inactive: all other assays above

CC(C)(C)c1ccc(O)c(C(C)(C)C)c1
not listed: [6] | [9] | [10]
inactive: all other assays above

CCC(C)(C)C1CCC(O)CC1 (centres undefined)
inactive: [1] | [2] | [3] | [4] | [5] | [7]

C[C@@H]1C[C@H]2[C@@H]3CCC4=CC(=O)C=C[C@]4(C)[C@@]3(F)[C@@H](O)C[C@]2(C)[C@@]1(O)C(=O)COP(=O)(O)O
not listed: [6] | [9] | [10]
inactive: all other assays above

CC[C@H](c1ccc(O)cc1)[C@@H](CC)c1ccc(O)cc1
not listed: [6] | [9] | [10]
inactive: all other assays above

Cc1cc(CCN2CCN(c3nsc4ccccc34)CC2)cc2c1NC(=O)CC2(C)C
active: [1] 6.42 µM | [2] 2.96 µM | [3] 5.16 µM | [4] 3.88 µM | [5] 5.62 µM | [7] 6.31 µM | [8] 5.83 µM

O=C(O)Cc1cc(I)c(Oc2cc(I)c(O)c(I)c2)c(I)c1
active: [3] 0.00612 µM | [7] 0.0192 µM
inactive: [1] | [2] | [4] | [5] | [8]

c1ccc2cc3c(ccc4ccccc43)cc2c1
active: [1] 40.6 µM | [2] 33.4 µM | [3] 48.5 µM
inactive: [4] | [7] | [8]

CC(C)(C)c1cccc(C(C)(C)C)c1O
inactive: [1] | [2] | [3] | [4] | [7] | [8]

O=C(O)c1ccccc1C(c1ccc(O)cc1)c1ccc(O)cc1
not listed: [3] | [9] | [10]
inactive: all other assays above

Cc1cc(C)c(O)c(C)c1
inactive: [1] | [2] | [4] | [5] | [7]

CC#C[C@]1(O)CC[C@H]2[C@@H]3CCC4=CC(=O)CCC4=C3[C@@H](c3ccc(N(C)C)cc3)C[C@@]21C
inactive: [4] | [6] | [7] | [8]
active: [2] 73.3 µM

ClC1=C(Cl)C(Cl)(Cl)C(Cl)=C1Cl
not listed: [5] | [8]
inactive: all other assays above

OCCC(F)(F)C(F)(F)C(F)(F)C(F)(F)C(F)(F)C(F)(F)C(F)(F)C(F)(F)F
inactive: [3] | [4] | [5] | [7] | [8]

COCC(C)OCC(C)O (centres undefined)
inactive: [1] | [2] | [3] | [4] | [5] | [8]

NC(=O)N(O)[C@@H]1C=C[C@H](Oc2cccc(Oc3ccc(F)cc3)c2)C1
inactive: [2] | [3] | [4] | [5] | [7]

CCCCOCCO
inactive: [2] | [3] | [4] | [5] | [7] | [8]

CCCCCCCCCCCCCCCS(=O)(=O)Oc1ccccc1
not listed: [3] | [9] | [10]
inactive: all other assays above

CC(C)(C)c1cc(C(C)(C)C)c(O)c(C(C)(C)C)c1
inactive: [2] | [3] | [5] | [7] | [8] | [9]

O=C(OCCOCCOC(=O)c1ccccc1)c1ccccc1
not listed: [4]
inactive: all other assays above

CCOC(=O)CC(O)(CC(=O)OCC)C(=O)OCC
not listed: [6] | [9] | [10]
inactive: all other assays above

CCN(CC)CCNc1ccc(CNC=O)c2sc3ccc(OC)cc3c(=O)c12
inactive: [2] | [3] | [4] | [6] | [7] | [8]

CCCCC(CC)COC(=O)CCCCC(=O)OCc1ccccc1 (centres undefined)
inactive: [1] | [2] | [3] | [4] | [5] | [8]

c1ccc2c(c1)ccc1ccccc12
inactive: [2] | [3] | [5] | [7] | [8]

C=C(C)C(=O)OCCC(F)(F)C(F)(F)C(F)(F)C(F)(F)C(F)(F)C(F)(F)F
not listed: [3] | [4] | [6]
inactive: all other assays above

CCC(=C(c1ccc(O)cc1)c1ccc(OCCN(C)C)cc1)c1ccccc1
inactive: [1] | [4] | [5] | [8]

CCCOc1sc(C(=O)N2CCC(c3cc(CN)ccc3F)CC2)c(C)c1Br
inactive: [1] | [2] | [3] | [4] | [5] | [8]

O=c1c(-c2ccc(O)cc2)coc2cc(O)ccc12
inactive: [1] | [2] | [4] | [5] | [7] | [8]

COc1ccc([N+](=O)[O-])cc1N
inactive: [1] | [2] | [4] | [5] | [8]

c1ccc2c(c1)Cc1ccccc1-2
inactive: [1] | [2] | [3] | [4] | [7]

CC(C)CCCCCCOC(=O)CCCCC(=O)OCCCCCCC(C)C
inactive: [1] | [2] | [3] | [4] | [7] | [8]

C#C[C@]1(O)CC[C@H]2[C@@H]3CCC4=CC(=O)CC[C@@H]4[C@H]3CC[C@@]21C
inactive: [1] | [2] | [5] | [7] | [9]

OCCC(F)(F)C(F)(F)C(F)(F)C(F)(F)C(F)(F)C(F)(F)F
inactive: [1] | [2] | [3] | [4] | [7] | [8]

Oc1cccc(O)c1
inactive: [1] | [2] | [3] | [4] | [7] | [8]

CCCCCCCCCCCCc1ccccc1S(=O)(=O)O
inactive: [1] | [2] | [4] | [5] | [8]

CN(C)C=O
inactive: [1] | [3] | [4] | [5] | [7] | [8]

N#C[C@@H]1CC(F)(F)CN1C(=O)CNC1CC2CCC(C1)N2c1ncccn1 (some centres undefined)
inactive: [1] | [3] | [4] | [5] | [7] | [8]

CC(C)(C)CC(C)(C)c1ccc(O)c(-n2nc3ccccc3n2)c1
not listed: [6] | [9] | [10]
inactive: all other assays above
